Where “and” joins values, the source holds several entries; their conditions need not be identical. Equal entries are not always repeated. Calls of active or inactive are those of the source.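 How the source made its calls, unless noted: active means thallium flux through the channel raised or lowered by more than 3 SD from vehicle-only wells, actives on both sides; inactive means the rest.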

The nature of experiment [1]: stimulators of nuclear beta-catenin in C2C12, primary screen, imaging, WNT3A-conditioned medium, mouse C2C12, NPC library (AID 1117326; in the data active means nuclear beta-catenin stimulation mostly above about 4.2%, no sharp cut-off; inactive means mostly below about 10%). The following applies: stronger effect = higher value.
Experiment [2] in a line: stimulators of insulin release from INS-1E, primary screen, cell-based, 5 mM glucose, NPC library (AID 1117329;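 active means compound raises insulin release from rat beta cells at 5 mM glucose, no numeric limit stated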). Conditions: rat INS-1E insulin secretion, at 10 µM, stronger effect = higher value.
Experiment [3] is described as follows: growth inhibition of GSK3B-pretreated HCT116 cells – cell-based, CellTiter-Glo, 0.2 to 20 µM (AID 1117336;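 active means compounds lowering colon cancer cell viability after pretreatment blocking the GSK3B kinase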). Conditions: HCT116 viability after GSK3B inhibitor, at 20 µM, stronger effect = higher value.
The nature of experiment [4]: inhibition of endothelial tube formation, primary screen, imaging, VEGF stimulated, CD31 staining, tube area, NPC library (AID 1117340;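 active means compound that reduces growth-factor-driven endothelial tube area in a mixed cell culture, no cutoff stated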). The following applies: VEGF-stimulated ADSC/ECFC co-culture, at 10 µM, stronger effect = higher value.
Experiment [5] can be described thus: glucagon-like peptide 1 release enhancers, primary assay, NCI-H716 cell line, NPC library (AID 1117341;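 active means compound raises GLP1 secretion from the human gut endocrine cells, with no numeric limit stated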). The following applies: NCI-H716 cells, at 10 µM, stronger effect = higher value.
The nature of experiment [6]: HCT116 colon cancer cell growth inhibition, primary screen, CellTiter-Glo luminescence, NPC library (AID 1117342;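 active means compounds that lower survival of HCT116 colon cancer cells in the luminescence readout, no numeric limit stated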). The following applies: at 20 µM (top of the series). Background: In ATP-based viability assays light output follows the ATP content of the culture.
Experiment [7] is described as follows: CellTiter-Glo luminescent readout of SW480 viability loss, NPC library primary (AID 1117343;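 active means compounds that lower viability of the colon cancer cells in the luminescence readout, with no numeric limit stated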). Conditions: CellTiter-Glo luminescence; at 20 µM (top of the series).
Experiment [8] in a line: decreased DLD-1 cellular survival, CellTiter-Glo luminescent readout, NPC compound collection, primary HTS (AID 1117346;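 active means compounds that lower survival of DLD-1 colon cancer cells in the luminescence readout, no cutoff given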). The following applies: DLD-1 viability, CellTiter-Glo luminescence; at 20 µM (top of the series).
Experiment [9] has as its target 6-phosphogluconate dehydrogenase, decarboxylating (Homo sapiens) (UniProt P52209). Put plainly: 6PGD enzyme inhibitors, primary screen, biochemical, human, recombinant enzyme, NADPH absorbance (AID 1159550;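 active means at least 20% inhibition of 6-phosphogluconate dehydrogenase activity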). Conditions: recombinant 6PGD, NADPH absorbance 341 nm; at 10 µM; stronger effect = higher value.
A short description of experiment [10]: modulation of C. elegans fzo-1 (AID 1259413; call rule not given here;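 further: fzo-1 mutant C. elegans worms in liquid wells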). The following applies: C. elegans fzo-1 modulator screen, mean read-out; stronger effect = higher value.
The nature of experiment [11]: differential killing of epithelial or mesenchymal cells, primary screen, imaging, PC-3E GFP, TEM4-18 mCherry, co-culture (AID 1345086;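 active means compounds killing one labelled cell type while sparing the other, by normalised counts and ratio limits, not self-fluorescent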;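 on all read-outs here: cells exposed to compound for 72 h before imaging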;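 on red/green cell ratio (normalised): normalised mesenchymal count divided by normalised epithelial count so high means epithelial killing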). Conditions: imaging cell counts, at 1 µM; for red/green cell ratio (normalised): actives lie on both sides, counts scaled to control wells, 1 = unselective.
Experiment [12] can be described thus: sensitizers of A549 cells to miR-34 induction, primary screen, imaging, A549 dox-inducible miR-34, nuclei and caspase counts (AID 1347080;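 active means compounds whose cell count with miR-34 switched on is under 0.7 times the count with it off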). Conditions: A549 miR-34 inducible, Hoechst nuclei count, 48 h.
Experiment [13] is described as follows: survival rescue of mitochondrial mutant cells in low glucose, primary screen, MELAS cybrids, Rieske KO mouse fibroblasts, CellTiter-Glo (AID 1508586;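 active means mean z-score across replicates of 1.96 or higher in either the MELAS or the Rieske mutant cell line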;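 further: z relative to plate mean and SD of compound and empty wells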).
For experiment [14], the target named is NAD(+) hydrolase SARM1 (Homo sapiens) (UniProt Q6SZW1). Put plainly: SARM1 TIR NADase inhibitors, cell lysate, NAD-Glo luminescence (AID 1508614;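 active means compound whose remaining NAD level is above about 45 nM, limit read from the data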). Conditions: SAM-TIR HEK293T lysate NADase, at 1 µM, stronger effect = higher value.
Sequence of NAD(+) hydrolase SARM1 (Homo sapiens) (Q6SZW1 whole entry, looked up, the tested form may be a part): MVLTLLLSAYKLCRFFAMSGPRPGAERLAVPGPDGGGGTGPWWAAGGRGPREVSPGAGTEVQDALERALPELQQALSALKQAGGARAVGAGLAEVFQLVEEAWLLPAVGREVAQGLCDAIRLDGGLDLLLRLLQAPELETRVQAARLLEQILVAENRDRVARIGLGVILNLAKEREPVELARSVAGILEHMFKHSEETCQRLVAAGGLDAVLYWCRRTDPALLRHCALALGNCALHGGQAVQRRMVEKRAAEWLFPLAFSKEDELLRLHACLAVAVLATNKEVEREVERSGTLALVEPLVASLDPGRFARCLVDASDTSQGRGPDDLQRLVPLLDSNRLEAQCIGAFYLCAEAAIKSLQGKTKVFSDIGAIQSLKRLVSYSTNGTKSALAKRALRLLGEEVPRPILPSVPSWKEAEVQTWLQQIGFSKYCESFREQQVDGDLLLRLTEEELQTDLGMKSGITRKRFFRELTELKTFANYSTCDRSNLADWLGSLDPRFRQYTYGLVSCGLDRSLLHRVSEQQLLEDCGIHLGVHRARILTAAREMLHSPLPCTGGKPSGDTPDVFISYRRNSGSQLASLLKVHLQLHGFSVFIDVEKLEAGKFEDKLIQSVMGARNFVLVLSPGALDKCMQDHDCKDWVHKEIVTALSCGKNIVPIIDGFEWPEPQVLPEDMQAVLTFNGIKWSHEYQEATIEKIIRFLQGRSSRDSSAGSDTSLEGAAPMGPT
Experiment [15] has as its target Mitogen-activated protein kinase 7 (Homo sapiens) (UniProt Q13164). As to the kind of experiment: ERK5 transactivation activators in reporter cells, primary screen, cell-based, HTS (AID 1508626;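 active means luciferase signal above three times the same-plate solvent-only control wells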;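 further: luciferase driven by Gal4-ERK5 fusion binding five Gal4 sites before minimal TATA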). The following applies: HeLa Gal4-ERK5 transactivation, 18 h, at 5 µM, stronger effect = higher value.
The test system of a further experiment is F380Y. As to the kind of experiment: modulators of BK channel variants, profiling panel, selectivity assay, cell-based, U2OS BacMam, thallium flux, beta subunits (AID 1259406).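 Further: initial slope of Thallos dye fluorescence rise after thallium is added; log ratio against the mean of 0.3% DMSO vehicle wells on the same plate.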 The following applies: at 30 µM.
A further experiment has as its system F380Y/beta1. The experiment is described as above. The following applies: at 30 µM.
Another experiment concerns F380Y/beta2Delta. The description is as above. Conditions: at 30 µM.
Setting [16] is: measured here: epithelial PC-3E GFP cell survival.
[17] abbreviates: measured here: mesenchymal TEM4-18 mCherry cell survival.
Where [18] appears, read: stronger effect = lower value, cell number ratio, induced over uninduced.
Where [19] appears, read: measured here: relative caspase fold change +Dox/-Dox.
The mark [20] stands for this setting: measured here: total cells with miR-34 induction, stronger effect = lower value.
Where [21] appears, read: measured here: total cells without miR-34 induction.
The mark [22] stands for this setting: MELAS cybrid survival, CellTiter-Glo 48 h, stronger effect = higher value.
The mark [23] stands for this setting: Rieske KO mouse fibroblast survival, CellTiter-Glo 72 h.

Sequence of 6-phosphogluconate dehydrogenase, decarboxylating (Homo sapiens) (P52209 whole entry, looked up): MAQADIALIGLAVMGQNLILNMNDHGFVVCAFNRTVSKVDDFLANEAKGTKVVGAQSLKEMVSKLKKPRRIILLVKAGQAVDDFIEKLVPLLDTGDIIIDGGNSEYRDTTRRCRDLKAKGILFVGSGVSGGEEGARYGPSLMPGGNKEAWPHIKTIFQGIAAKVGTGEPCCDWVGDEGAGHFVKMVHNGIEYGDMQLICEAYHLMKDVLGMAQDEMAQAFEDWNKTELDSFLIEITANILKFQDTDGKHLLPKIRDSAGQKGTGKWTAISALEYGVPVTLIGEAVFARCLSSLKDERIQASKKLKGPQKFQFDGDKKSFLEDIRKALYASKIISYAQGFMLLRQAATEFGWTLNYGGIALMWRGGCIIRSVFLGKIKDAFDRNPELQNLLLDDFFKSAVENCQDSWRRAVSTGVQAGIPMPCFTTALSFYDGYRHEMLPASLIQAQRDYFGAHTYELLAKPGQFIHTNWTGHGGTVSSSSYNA
Sequence of Mitogen-activated protein kinase 7 (Homo sapiens) (Q13164 whole entry, looked up, the tested form may be a part): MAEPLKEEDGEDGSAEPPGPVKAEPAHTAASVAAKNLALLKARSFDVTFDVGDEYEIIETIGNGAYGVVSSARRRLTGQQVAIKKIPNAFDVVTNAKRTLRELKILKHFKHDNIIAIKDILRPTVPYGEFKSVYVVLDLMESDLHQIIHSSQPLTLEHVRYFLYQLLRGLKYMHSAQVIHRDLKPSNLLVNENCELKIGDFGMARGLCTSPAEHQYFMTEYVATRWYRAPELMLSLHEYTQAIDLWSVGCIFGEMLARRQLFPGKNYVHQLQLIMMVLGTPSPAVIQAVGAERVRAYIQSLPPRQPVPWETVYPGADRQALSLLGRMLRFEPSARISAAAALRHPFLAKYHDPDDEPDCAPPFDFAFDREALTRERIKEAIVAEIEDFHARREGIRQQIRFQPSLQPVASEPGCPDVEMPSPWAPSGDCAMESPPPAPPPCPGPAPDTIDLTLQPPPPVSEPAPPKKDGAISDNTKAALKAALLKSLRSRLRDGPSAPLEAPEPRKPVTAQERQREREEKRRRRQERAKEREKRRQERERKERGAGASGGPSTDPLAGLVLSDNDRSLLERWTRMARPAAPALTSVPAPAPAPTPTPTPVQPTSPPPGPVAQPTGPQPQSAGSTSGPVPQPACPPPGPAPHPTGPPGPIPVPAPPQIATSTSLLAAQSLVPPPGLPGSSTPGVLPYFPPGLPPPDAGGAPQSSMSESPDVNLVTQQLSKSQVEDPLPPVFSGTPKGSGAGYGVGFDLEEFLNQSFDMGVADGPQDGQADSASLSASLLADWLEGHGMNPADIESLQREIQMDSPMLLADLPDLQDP

Usually inhibition stands for the drop in the measured response relative to a control, in per cent. Consider `NS(=O)(=O)c1cc(C2(O)NC(=O)c3ccccc32)ccc1Cl` (stereo unspecified), for which the nuclear beta-catenin stimulation in experiment [1] (at 10 µM) was 2.1% (inactive); in experiment [1] (stimulation, at 2 µM), 6.2%. The insulin secretion stimulation in experiment [2] was 0.8% (inactive). Besides, the viability decrease in [3] is -12.6% (inactive). Further, the tube area decrease in experiment [4] is 2.3% (inactive). In addition, the GLP1 secretion stimulation in experiment [5] is -2% (inactive). Besides, in [6], the inhibition of viability was -5.17% (inactive). Further, the viability decrease (inhibition) in experiment [7] is 16.8% (inactive); in experiment [8] it was -4% (inactive). Moreover, the inhibition in [9] was 7.34% (inactive). Further, the mean signal in [10] is 251 (inactive). The red/green cell ratio (normalised) in [11] was 1.08 (inactive). In addition, the normalised cell number worked out at 1.2 in [11] (setting [16]) and 1.3 in experiment [11] (setting [17]). Further, the fold change in [12] (setting [18]) was 0.98 (inactive) and 0.828 (inactive) and 0.88 (inactive); in [12] (setting [19]) it was 1.92 and 1.71 and 1.64. The cell count in experiment [12] (setting [20]) was 11100 and 8640 and 10800; in experiment [12] (setting [21]), 11400 and 10400 and 12300. Besides, the figures for the z-score in experiment [13] (setting [22]) and in experiment [13] (setting [23]) were -0.366 (inactive) and -0.339, respectively. In addition, the remaining NAD in [14] was 10 nM (inactive). Also, in experiment [15], the luciferase signal is 36 AU (inactive). The log fold change Tl+ flux was -0.0172 (inactive) in the experiment on F380Y, -0.0295 (inactive) in the experiment with F380Y/beta1 and -0.039 (inactive) in the experiment with F380Y/beta2Delta.

On to `COC1=CC(=O)C[C@@H](C)[C@]12Oc1c(Cl)c(OC)cc(OC)c1C2=O`, for which the nuclear beta-catenin stimulation was 1.9% (inactive) in [1] (at 10 µM) and 0.3% in [1] (stimulation, at 2 µM). Further, the insulin secretion stimulation in experiment [2] is 6.2% (inactive). For the same compound, the viability decrease in experiment [3] is 38.4% (inactive). Moreover, the tube area decrease in experiment [4] was 24.2% (inactive). Further, the GLP1 secretion stimulation in [5] is 0.1% (inactive). The inhibition of viability in [6] was 43.7% (inactive). The results for the viability decrease (inhibition) in [7] and in [8] were 64.1% (active) and 20% (inactive), respectively. The inhibition in [9] is 1.41% (inactive). Moreover, in [10], the mean signal was 231 (inactive). In addition, the red/green cell ratio (normalised) in [11] is 0.76 (inactive). The normalised cell number worked out at 1.41 in experiment [11] (setting [16]) and 1.07 in [11] (setting [17]). The fold change in [12] (setting [18]) is 1.07 (inactive) and 0.956 (inactive) and 0.943 (inactive); in [12] (setting [19]), 2.5 and 0.98 and 2.02. Further, the cell count in experiment [12] (setting [20]) was 6100 and 6900 and 8710; in experiment [12] (setting [21]), 5720 and 7210 and 9240. Also, the z-score was 1.78 (inactive) in experiment [13] (setting [22]) and 0.726 in experiment [13] (setting [23]). Also, the remaining NAD in experiment [14] is 10 nM (inactive). Besides, in experiment [15], the luciferase signal is 104 AU (inactive). Also, the log fold change Tl+ flux was 0.00739 (inactive) in the experiment with F380Y, -0.046 (inactive) in the experiment with F380Y/beta1 and 0.0194 (inactive) in the experiment on F380Y/beta2Delta.

Regarding `Cc1ccc(C)c(OCCCC(C)(C)C(=O)O)c1`, the nuclear beta-catenin stimulation in experiment [1] (at 10 µM) is 1.3% (inactive); in experiment [1] (stimulation, at 2 µM) it was 1.2%. The insulin secretion stimulation in [2] is -1% (inactive). The viability decrease in experiment [3] was 4.95% (inactive). Besides, in experiment [4], the tube area decrease is -9.2% (inactive). The GLP1 secretion stimulation in [5] is 2.4% (inactive). Moreover, the inhibition of viability in experiment [6] is -1.9% (inactive). The results for the viability decrease (inhibition) in experiment [7] and in experiment [8] were 20.7% (inactive) and 0.75% (inactive), respectively. Also, the inhibition in experiment [9] is -2.35% (inactive). Further, the mean signal in [10] is 239 (inactive). The red/green cell ratio (normalised) in experiment [11] is 1.25 (inactive). In addition, the normalised cell number in experiment [11] (setting [16]) worked out at 0.82; in experiment [11] (setting [17]), 1.03. Moreover, the z-score was -0.269 (inactive) and 0.233 (inactive) and 0.482 (inactive) in experiment [13] (setting [22]); 0.636 and -0.228 and 0.576 in experiment [13] (setting [23]). In addition, in experiment [14], the remaining NAD was 10 nM (inactive). Also, the luciferase signal in experiment [15] was 128 AU (inactive). For the same compound, the values for the log fold change Tl+ flux with F380Y, with F380Y/beta1 and in the experiment on F380Y/beta2Delta were 0.0531 (inactive), 0.07 (inactive) and 0.0499 (inactive), respectively.
